# Measured values from PubChem BioAssay (Tox21).
# Several values for one entry are separate records, joined by “and”; a condition that tells them apart may be missing. Equal values may be shown once. Records with an inconclusive call do not appear. Entries that show only a call come without a potency. Some compounds were tested as several samples or in several runs, with calls that do not always agree. Activity calls are given as the source filed them. Unless noted, the call rests on the fitted dose curve; in most records, active means well fitted curve in the direction sought with a large enough effect in the repeat runs; inconclusive means weak or mixed curves; inactive means no such curve, though single readings can be large; an effect the other way counts as inactive or inconclusive.
# Columns and labels:
# [1] = molecular target: Estrogen receptor beta (Homo sapiens) (UniProt Q92731); assay: qHTS assay to identify small molecule agonists of the estrogen receptor beta (ER-beta) signaling pathway (AID 1259377; active means well fitted activation curve with a large enough effect in the signal ratio in the repeat runs, not every such curve was filed as active; the % refers to the signal ratio; further: potency means the concentration at half of the fitted maximal effect)
# Estrogen receptor beta (Homo sapiens), sequence (Q92731 whole entry, looked up): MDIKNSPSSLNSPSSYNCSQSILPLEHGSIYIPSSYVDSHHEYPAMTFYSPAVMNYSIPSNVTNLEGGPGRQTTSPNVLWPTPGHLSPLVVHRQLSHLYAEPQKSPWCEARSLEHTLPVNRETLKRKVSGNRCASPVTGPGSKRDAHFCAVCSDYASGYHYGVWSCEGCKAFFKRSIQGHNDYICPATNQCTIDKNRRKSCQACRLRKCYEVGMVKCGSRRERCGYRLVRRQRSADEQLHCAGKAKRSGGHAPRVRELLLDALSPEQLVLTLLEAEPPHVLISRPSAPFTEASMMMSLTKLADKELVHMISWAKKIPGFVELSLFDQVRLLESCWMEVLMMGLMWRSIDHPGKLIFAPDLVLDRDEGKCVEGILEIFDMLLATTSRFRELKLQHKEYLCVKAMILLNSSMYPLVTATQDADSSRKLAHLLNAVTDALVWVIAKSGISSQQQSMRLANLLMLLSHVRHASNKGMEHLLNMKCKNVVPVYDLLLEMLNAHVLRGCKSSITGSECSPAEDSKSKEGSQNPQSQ
# Procedure, shortened: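 In HEK293T cells bearing a UAS-beta-lactamase reporter under ER-beta control, DMSO-delivered compounds were incubated for 16 hr at 37C. Activity was detected as fluorescence 2 hours after LiveBLAzer B/G FRET substrate addition.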
# [2] = molecular target: Estrogen receptor beta (Homo sapiens) (UniProt Q92731); assay: qHTS assay to identify small molecule antagonists of the estrogen receptor beta (ER-beta) signaling pathway (AID 1259378; active means well fitted inhibition curve with a large enough effect in the signal ratio in the repeat runs, not every such curve was filed as active; the % refers to the signal ratio; further: potency means the concentration at half of the fitted maximal effect)
# Procedure, shortened: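 Antagonist mode: compounds added to beta-lactamase reporter HEK293T ER-beta-UAS cells stimulated with E2 (1nM final), 16 hr at 37C. LiveBLAzer B/G FRET substrate, 2 hours room temperature, fluorescence read-out.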
# [3] = qHTS assay to identify small molecule agonists of the androgen receptor (AR) signaling pathway in the presence of an antagonist - cell viability counter screen (AID 1259379); further: nearly all actives have a fitted effect of over 25% in size; further: potency means the concentration at half of the fitted maximal effect
# Procedure, shortened: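 Nilutamide-containing (3.0uM final) MDA-kb2 cultures, 3,000 cells/well, were treated with compounds across 15 concentrations. After 16 hr at 37C with no CO2, cell viability was determined by CellTiter-Fluor fluorescence in the luciferase assay wells.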
# [4] = qHTS assay to identify small molecule agonists of the estrogen receptor beta (ER-beta) signaling pathway - cell viability counter screen (AID 1259380); further: nearly all actives have a fitted effect of over 30% in size; further: potency means the concentration at half of the fitted maximal effect
# Procedure, shortened: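 Steps: plate ER-beta-UAS-bla HEK293T cells, rest 6 hr; add compounds in DMSO; incubate 16 hr at 37C, 5% CO2; add FRET substrate 2 hr; add CellTiter-Glo, wait 30 min at room temperature; read luminescence.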
# [5] = molecular target: Estrogen receptor (Homo sapiens) (UniProt P03372); assay: qHTS assay to identify small molecule agonists of the estrogen receptor alpha (ER-alpha) signaling pathway in the presence of an antagonist (AID 1259383; calls by dose curve; further: top concentration of the series differs between compounds; nearly all actives have a fitted effect of over 15% in size)
# Estrogen receptor (Homo sapiens), sequence (P03372 whole entry, looked up): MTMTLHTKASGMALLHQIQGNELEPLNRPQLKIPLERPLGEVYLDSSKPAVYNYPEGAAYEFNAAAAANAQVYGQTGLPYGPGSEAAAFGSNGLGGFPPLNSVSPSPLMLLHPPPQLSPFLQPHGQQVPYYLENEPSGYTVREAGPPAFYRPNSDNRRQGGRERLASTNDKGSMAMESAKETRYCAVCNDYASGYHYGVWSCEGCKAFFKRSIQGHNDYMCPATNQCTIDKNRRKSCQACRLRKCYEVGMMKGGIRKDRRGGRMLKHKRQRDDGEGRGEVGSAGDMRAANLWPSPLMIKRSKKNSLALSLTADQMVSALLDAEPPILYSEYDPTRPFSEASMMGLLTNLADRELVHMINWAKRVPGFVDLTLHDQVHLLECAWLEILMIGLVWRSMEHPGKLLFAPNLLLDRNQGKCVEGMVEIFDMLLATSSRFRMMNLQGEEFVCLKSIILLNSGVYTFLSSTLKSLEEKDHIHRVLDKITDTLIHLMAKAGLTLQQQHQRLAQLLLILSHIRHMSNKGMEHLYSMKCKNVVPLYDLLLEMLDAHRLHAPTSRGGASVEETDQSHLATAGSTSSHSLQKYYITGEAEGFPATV
# Procedure, shortened: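 Readout was ERE-driven luciferase luminescence in VM7Luc4E2 cells, which express full-length ER-alpha endogenously. Compounds were tested at 15 concentrations for 22hr alongside 10.0nM ICI-182,780 (final concentration).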
# [6] = qHTS assay to identify small molecule agonists or antagonists of the thyroid stimulating hormone receptor (TSHR) signaling pathway - wild type cell line counter screen (AID 1259384; calls by dose curve; further: potency means the concentration at half of the fitted maximal effect)
# Procedure, shortened: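 Counter screen in untransfected Hek293: compounds (15-point titration, triplicate) plus phosphodiesterase inhibitor Ro20-1724 added after 18 h plating; 30 min RT. Intracellular cAMP via competitive d2/cryptate immunoassay, 1 h incubation.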
# [7] = molecular target: Thyrotropin receptor (Homo sapiens) (UniProt P16473); assay: qHTS assay to identify small molecule antagonists of the thyroid stimulating hormone receptor (TSHR) signaling pathway (AID 1259385; calls by dose curve; further: nearly all actives have a fitted effect of over 20% in size)
# Thyrotropin receptor (Homo sapiens), sequence (P16473 whole entry, looked up): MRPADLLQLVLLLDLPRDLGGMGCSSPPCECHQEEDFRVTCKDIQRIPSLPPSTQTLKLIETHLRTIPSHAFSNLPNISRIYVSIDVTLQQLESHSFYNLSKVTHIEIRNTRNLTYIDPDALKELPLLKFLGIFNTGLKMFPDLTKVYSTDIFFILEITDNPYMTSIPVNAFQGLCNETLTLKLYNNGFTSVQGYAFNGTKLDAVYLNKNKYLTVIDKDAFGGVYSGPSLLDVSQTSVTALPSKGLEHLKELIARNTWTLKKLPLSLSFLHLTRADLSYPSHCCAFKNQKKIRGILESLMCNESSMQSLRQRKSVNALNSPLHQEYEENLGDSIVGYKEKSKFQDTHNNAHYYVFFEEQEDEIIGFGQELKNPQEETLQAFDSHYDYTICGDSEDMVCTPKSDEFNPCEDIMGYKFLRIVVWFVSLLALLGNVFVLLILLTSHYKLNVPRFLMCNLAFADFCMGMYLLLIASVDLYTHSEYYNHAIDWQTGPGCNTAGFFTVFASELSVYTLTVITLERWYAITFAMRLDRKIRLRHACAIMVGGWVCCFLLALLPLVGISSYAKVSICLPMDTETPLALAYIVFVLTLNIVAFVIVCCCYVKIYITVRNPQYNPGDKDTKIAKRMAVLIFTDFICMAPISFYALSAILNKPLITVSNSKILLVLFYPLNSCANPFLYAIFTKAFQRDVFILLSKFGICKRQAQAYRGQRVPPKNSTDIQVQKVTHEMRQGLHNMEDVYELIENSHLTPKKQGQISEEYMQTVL
# Procedure, shortened: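 Antagonist mode: compound-treated TSHR-expressing HEK293 cells were stimulated with 1.5 ng/mL TSH (final) in presence of Ro20-1724 for 30 min at RT. HTRF cAMP detection after 1 h; each compound tested at 15 concentrations, triplicate.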
# [8] = qHTS assay to identify small molecule agonists of the estrogen receptor alpha (ER-alpha) signaling pathway in the presence of an antagonist - cell viability counter screen (AID 1259386);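 further: series mostly up to about 92 µM; cells exposed to compounds for 22 h at 37 °C before the viability read; nearly all actives have a fitted effect of over 30% in size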
# Procedure, shortened: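 In this counter screen, compound effects on VM7Luc4E2 viability were tested in the presence of the antagonist ICI-182,780 at 10.0nM final. Compounds were dosed at 15 concentrations, exposure lasted 22hr, and the CellTiter-Fluor signal was read.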
# [9] = molecular target: Progesterone receptor (Homo sapiens) (UniProt P06401); assay: qHTS assay to identify small molecule agonists of the progesterone receptor (PR) signaling pathway (AID 1346784; calls by dose curve; further: nearly all actives have a fitted effect of over 30% in size)
# Progesterone receptor (Homo sapiens), sequence (P06401 whole entry, looked up): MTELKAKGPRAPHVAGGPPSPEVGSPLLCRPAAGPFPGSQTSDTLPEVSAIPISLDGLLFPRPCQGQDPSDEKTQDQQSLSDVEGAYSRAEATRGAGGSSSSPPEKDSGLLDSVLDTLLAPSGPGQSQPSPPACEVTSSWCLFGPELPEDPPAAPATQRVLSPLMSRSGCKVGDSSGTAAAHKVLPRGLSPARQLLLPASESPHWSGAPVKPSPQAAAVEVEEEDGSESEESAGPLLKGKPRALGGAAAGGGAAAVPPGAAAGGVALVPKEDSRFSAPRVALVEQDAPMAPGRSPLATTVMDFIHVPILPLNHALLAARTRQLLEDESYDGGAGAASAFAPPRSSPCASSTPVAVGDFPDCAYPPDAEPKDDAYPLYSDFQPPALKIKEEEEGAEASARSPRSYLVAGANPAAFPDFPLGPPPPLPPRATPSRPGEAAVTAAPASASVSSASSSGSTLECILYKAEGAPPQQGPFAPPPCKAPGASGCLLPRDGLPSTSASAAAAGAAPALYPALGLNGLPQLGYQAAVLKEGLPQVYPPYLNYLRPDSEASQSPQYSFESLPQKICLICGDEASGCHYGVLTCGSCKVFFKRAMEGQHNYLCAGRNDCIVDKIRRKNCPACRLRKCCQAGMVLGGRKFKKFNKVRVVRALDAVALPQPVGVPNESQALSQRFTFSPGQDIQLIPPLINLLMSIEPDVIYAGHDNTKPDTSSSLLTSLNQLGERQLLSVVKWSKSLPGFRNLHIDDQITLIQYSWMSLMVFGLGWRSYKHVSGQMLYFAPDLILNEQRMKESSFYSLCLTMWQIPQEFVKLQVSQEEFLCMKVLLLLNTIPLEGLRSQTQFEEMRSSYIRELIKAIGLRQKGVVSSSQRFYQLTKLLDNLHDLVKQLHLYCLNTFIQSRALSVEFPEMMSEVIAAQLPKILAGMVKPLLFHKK
# Procedure, shortened: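 Using charcoal-stripped serum (2%) to limit endogenous steroids, PR-UAS-bla HEK 293T cells received compounds for 16 hr at 37C after 6 hr plating; beta-lactamase FRET fluorescence was recorded following 2 hr substrate loading at room temperature.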
# [10] = molecular target: Progesterone receptor (Homo sapiens) (UniProt P06401); assay: qHTS assay to identify small molecule antagonists of the progesterone receptor (PR) signaling pathway (AID 1346795; active means well fitted inhibition curve with a large enough effect in the signal ratio in the repeat runs, not every such curve was filed as active; the % refers to the signal ratio; further: potency means the concentration at half of the fitted maximal effect)
# Procedure, shortened: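 Inhibition of R5020-induced (1 nM final) beta-lactamase reporter signal in PR-UAS-bla HEK293T cells was scored by FRET fluorescence after overnight (16 hr) compound treatment.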
# [11] = qHTS assay to identify small molecule antagonists of the progesterone receptor (PR) signaling pathway - cell viability counter screen (AID 1346798); further: nearly all actives have a fitted effect of over 50% in size; further: potency means the concentration at half of the fitted maximal effect
# Procedure, shortened: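 ATP content as viability readout: CellTiter-Glo luminescence, 30 min room temperature, in PR-UAS-bla HEK293T cells after 16 hr compound/R5020 treatment at 37C and 5% CO2.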
# [12] = qHTS assay to identify small molecule agonists of the progesterone receptor (PR) signaling pathway - cell viability counter screen (AID 1346799; calls by dose curve; further: nearly all actives have a fitted effect of over 45% in size; further: potency means the concentration at half of the fitted maximal effect)
# Procedure, shortened: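 Cytotoxicity in PR-bla HEK293T cells: 16 h compound, 37C; CellTiter-Glo added post-FRET read; luminescence after 30 min RT.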
# [13] = qHTS assay to identify small molecule antagonists of the TGF-beta/Smad signaling pathway - cell viability counter screen (AID 1346824); further: nearly all actives have a fitted effect of over 50% in size
# Procedure, shortened: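 Cytotoxicity counter-screen run in the same wells as the beta-lactamase Smad reporter read: CellTiter-Glo luminescence after 30 min at room temperature. HEK 293T SBE-bla cells had 5 hr compound exposure at 37 C with TGF-beta1 (0.25 ng/mL stock).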
# [14] = qHTS assay to identify small molecule agonists of the TGF-beta/Smad signaling pathway - cell viability counter screen (AID 1346829); further: top concentration of the series differs between compounds; nearly all actives have a fitted effect of over 45% in size
# Procedure, shortened: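 SBE-bla HEK 293T cells plated overnight, compound exposure 5 hr at 37 C. Viability read in the same wells by CellTiter-Glo luminescence after 30 min at room temperature, following the beta-lactamase read.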
# [15] = qHTS assay to identify small molecule agonists of the TGF-beta/Smad signaling pathway (AID 1346859; active means well fitted activation curve with a large enough effect in the signal ratio in the repeat runs, not every such curve was filed as active; the % refers to the signal ratio; further: series mostly up to about 77 µM)
# Procedure, shortened: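 Stable Smad binding element-beta-lactamase HEK 293T cells; 5 hr compound exposure at 37 C under 5% CO2; 2 hr room-temperature substrate step; fluorescence excited at 405 nm, collected at 460 nm and 530 nm.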
# [16] = molecular target: Thyrotropin-releasing hormone receptor (Homo sapiens) (UniProt P34981); assay: qHTS assay to identify small molecule antagonists of the thyrotropin-releasing hormone receptor (TRHR) signaling pathway (AID 1346877; active means well fitted inhibition curve with a large enough effect in the repeat runs, not every such curve was filed as active; further: series mostly up to about 51 µM)
# Thyrotropin-releasing hormone receptor (Homo sapiens), sequence (P34981 whole entry, looked up): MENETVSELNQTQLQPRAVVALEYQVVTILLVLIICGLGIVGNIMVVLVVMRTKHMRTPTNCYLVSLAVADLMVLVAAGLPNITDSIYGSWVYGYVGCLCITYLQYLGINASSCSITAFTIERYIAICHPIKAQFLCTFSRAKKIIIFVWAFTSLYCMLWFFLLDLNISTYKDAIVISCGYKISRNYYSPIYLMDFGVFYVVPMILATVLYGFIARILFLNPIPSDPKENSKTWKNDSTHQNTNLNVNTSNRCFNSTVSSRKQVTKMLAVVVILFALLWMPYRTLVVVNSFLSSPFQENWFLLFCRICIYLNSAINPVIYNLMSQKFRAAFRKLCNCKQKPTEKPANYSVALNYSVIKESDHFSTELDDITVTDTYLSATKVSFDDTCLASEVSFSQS
# Procedure, shortened: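 Kinetic fluorescence (3 min, 1 s resolution) following stimulation with TRH at 1 nM final; HEK293 cells bearing human TRHR; 5 min compound preincubation at RT; concentration-response over 15 points, triplicates.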
# [17] = molecular target: Thyrotropin-releasing hormone receptor (Homo sapiens) (UniProt P34981); assay: qHTS assay to identify small molecule agonists of the thyrotropin-releasing hormone receptor (TRHR) signaling pathway (AID 1346891; calls by dose curve;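 further: HEK293 cells expressing TRHR with calcium dye readout; series mostly up to about 58 µM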)
# Procedure, shortened: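 In 1536-format, 1500 TRHR-Hek293 cells per well grew 18 h, took up calcium dye for 2 h at 37 °C, received compound, and were read kinetically; 15-point titrations, triplicates.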
# [18] = Human pregnane X receptor (PXR) small molecule agonists, qHTS cell viability counter screen (AID 1346977); further: nearly all actives have a fitted effect of over 50% in size; further: potency means the concentration at half of the fitted maximal effect
# Procedure, shortened: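 Readout is CellTiter-Fluor fluorescence from PXR-Luc HepG2 cells. Plated cells rested 5hr, then were treated with compounds for 24hr at 37C and 5% CO2, with reagent present during the last hour.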
# [19] = molecular target: Androgen receptor (Homo sapiens) (UniProt P10275); assay: qHTS assay to identify small molecule agonists of the androgen receptor (AR) signaling pathway in the presence of an antagonist (AID 1259381; calls by dose curve; further: nearly all actives have a fitted effect of over 15% in size)
# Androgen receptor (Homo sapiens), sequence (P10275 whole entry, looked up): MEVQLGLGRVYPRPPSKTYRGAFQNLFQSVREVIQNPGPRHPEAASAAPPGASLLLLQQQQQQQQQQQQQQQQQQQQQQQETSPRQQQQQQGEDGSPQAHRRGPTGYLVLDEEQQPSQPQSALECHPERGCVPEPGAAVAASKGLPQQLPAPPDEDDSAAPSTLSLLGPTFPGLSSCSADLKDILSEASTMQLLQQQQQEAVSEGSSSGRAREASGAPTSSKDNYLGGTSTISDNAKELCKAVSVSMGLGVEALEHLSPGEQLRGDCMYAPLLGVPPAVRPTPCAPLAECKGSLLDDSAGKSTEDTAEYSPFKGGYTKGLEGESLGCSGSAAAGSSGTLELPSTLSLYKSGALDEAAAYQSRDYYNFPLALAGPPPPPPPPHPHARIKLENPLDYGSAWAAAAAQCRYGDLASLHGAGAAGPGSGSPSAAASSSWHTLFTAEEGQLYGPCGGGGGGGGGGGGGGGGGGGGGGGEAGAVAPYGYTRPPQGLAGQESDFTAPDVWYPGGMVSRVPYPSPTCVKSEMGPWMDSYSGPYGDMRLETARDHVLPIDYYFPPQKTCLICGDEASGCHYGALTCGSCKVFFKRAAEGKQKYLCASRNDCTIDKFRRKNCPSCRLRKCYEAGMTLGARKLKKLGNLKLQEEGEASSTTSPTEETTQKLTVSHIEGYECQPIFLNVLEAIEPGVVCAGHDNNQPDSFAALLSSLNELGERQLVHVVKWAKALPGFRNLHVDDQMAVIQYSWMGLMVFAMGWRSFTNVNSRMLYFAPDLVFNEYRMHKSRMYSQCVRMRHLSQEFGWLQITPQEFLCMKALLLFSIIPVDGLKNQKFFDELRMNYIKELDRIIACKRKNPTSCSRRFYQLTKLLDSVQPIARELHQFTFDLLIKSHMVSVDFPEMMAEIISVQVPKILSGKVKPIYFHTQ
# Procedure, shortened: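 Reporter-gene luminescence from MDA-kb2 cells exposed 16hr at 37C (0% CO2) to 15-point compound titrations with 3.0uM final nilutamide as AR antagonist.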
# [20] = qHTS assay to identify small molecule antagonists of the estrogen receptor beta (ER-beta) signaling pathway - cell viability counter screen (AID 1259382); further: nearly all actives have a fitted effect of over 55% in size; further: potency means the concentration at half of the fitted maximal effect
# Procedure, shortened: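 Viability is scored by CellTiter-Glo luminescence (30 min, room temperature) in ER-beta-UAS-bla HEK293T wells already read for reporter fluorescence. Compound exposure lasts 16 hr at 37C alongside 1nM 17-beta-estradiol in charcoal-stripped serum medium.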
SMILES,Potency [1],Potency [2],Potency [3],Potency [4],Potency [5],Potency [6],Potency [7],Potency [8],Potency [9],Potency [10],Potency [11],Potency [12],Potency [13],Potency [14],outcome [15],Potency [16],Potency [17],Potency [18],Potency [19],Potency [20]
O=C(O)CCCC(=O)O,30 µM (active) and inactive,inactive,inactive,inactive,inactive,inactive,inactive,inactive,inactive,inactive,inactive,inactive,inactive,inactive,inactive,inactive,inactive,inactive,–,–
c1ccc2c(c1)[nH]c1ccccc12,inactive,inactive,inactive,inactive,–,–,–,inactive,inactive,26.8 µM (active),–,inactive,inactive,inactive,inactive,inactive,inactive,inactive,inactive,inactive
CCO[Si](CCCNC(N)=O)(OCC)OCC,inactive,inactive,inactive,inactive,–,inactive,inactive,inactive,inactive,inactive,inactive,inactive,inactive,inactive,inactive,–,–,inactive,–,–
O=C(CCCN1CCC(O)(c2ccc(Cl)cc2)CC1)c1ccc(F)cc1,inactive,inactive,68.6 µM (active) and inactive,21.7 µM (active) and 23.7 µM (active),–,inactive,inactive,inactive,–,–,inactive,inactive,inactive,inactive,inactive,inactive,inactive,27.3 µM (active) and 23.7 µM (active),–,–
O=Cc1ccccc1C=O,inactive,54.5 µM (active) and inactive,–,inactive,inactive,inactive,inactive,inactive,inactive,inactive,inactive,–,inactive,inactive,inactive,inactive,inactive,48.6 µM (active) and inactive,inactive,–
CCCCCCCCCCCCCO,inactive,inactive,inactive,inactive,–,–,–,inactive,inactive,inactive,inactive,inactive,–,inactive,inactive,inactive,inactive,inactive,–,–
COc1ccc2nc(N)sc2c1,inactive,inactive,–,inactive,–,inactive,–,inactive,inactive,inactive,–,inactive,inactive,inactive,inactive,–,–,inactive,inactive,inactive
C=C[C@@]1(C)CC(=O)[C@]2(O)[C@@]3(C)[C@@H](O)CCC(C)(C)[C@@H]3[C@H](O)[C@H](OC(C)=O)[C@@]2(C)O1,inactive,–,–,19.3 µM (active) and 11.9 µM (active),–,63.6 nM (active) and 256 nM (active),–,inactive,inactive,–,24.3 µM (active) and 15 µM (active),–,inactive,inactive,inactive,–,–,inactive,–,–
Cc1ccc([N+](=O)[O-])c(C)c1,–,–,inactive,6.11 µM (active) and inactive,inactive,inactive,inactive,inactive,inactive,inactive,–,19.3 µM (active) and inactive,inactive,inactive,inactive,inactive,inactive,inactive,–,8.63 µM (active) and inactive
CN1CCOCC1,inactive,inactive,–,inactive,–,–,–,inactive,inactive,inactive,–,inactive,–,inactive,inactive,inactive,inactive,inactive,–,inactive
Nc1cc([N+](=O)[O-])ccc1C(=O)O,inactive,inactive,–,inactive,–,inactive,inactive,inactive,inactive,inactive,–,inactive,inactive,inactive,inactive,inactive,inactive,inactive,–,–
FC(F)(F)C(Cl)Br (stereo unspecified),inactive,inactive,–,inactive,–,inactive,inactive,inactive,inactive,inactive,inactive,–,–,inactive,inactive,–,–,inactive,–,inactive
CCCN1C=CN(C)C1,–,–,inactive,inactive,inactive,inactive,inactive,inactive,inactive,inactive,inactive,–,–,inactive,inactive,–,–,inactive,–,inactive
Cc1ccc(N)c([N+](=O)[O-])c1,inactive,inactive,–,inactive,–,inactive,inactive,inactive,inactive,–,inactive,inactive,inactive,inactive,inactive,inactive,inactive,inactive,–,–
c1ccc2c(c1)ccc1cc3c(ccc4ccccc43)cc12,–,–,inactive,inactive,inactive,inactive,–,inactive,inactive,inactive,inactive,inactive,–,inactive,inactive,inactive,inactive,inactive,–,inactive
Cc1ccc(S(=O)(=O)NCl)cc1,–,–,inactive,inactive,–,inactive,inactive,inactive,inactive,inactive,inactive,–,inactive,inactive,inactive,–,–,inactive,–,inactive
CCCCCCC(C)O (stereo unspecified),inactive,inactive,–,inactive,inactive,–,–,inactive,inactive,inactive,–,inactive,inactive,inactive,inactive,inactive,inactive,inactive,–,–
